We go through one sequence from article PMC7862700, “An all-to-all approach to the identification of sequence-specific readers for epigenetic DNA modifications on cytosine”.

What all share (assay): DAPPL (digital affinity profiling via proximity ligation, sequencing); 10 mM Tris-HCl pH 7.5, 50 mM NaCl, 1 mM DTT, 4% glycerol, room temperature, 30 min; GST-TFs on glutathione beads, 16-mer random dsDNA library, 0.1% formaldehyde crosslink after washing; high values mean tight binding
What all share (conditions): protein: recombinant; tags: N-terminal GST; dsDNA, one strand shown

In one assay the target is T1, ELK1 (Homo sapiens, UniProt P19419 1-428).
T1 sequence: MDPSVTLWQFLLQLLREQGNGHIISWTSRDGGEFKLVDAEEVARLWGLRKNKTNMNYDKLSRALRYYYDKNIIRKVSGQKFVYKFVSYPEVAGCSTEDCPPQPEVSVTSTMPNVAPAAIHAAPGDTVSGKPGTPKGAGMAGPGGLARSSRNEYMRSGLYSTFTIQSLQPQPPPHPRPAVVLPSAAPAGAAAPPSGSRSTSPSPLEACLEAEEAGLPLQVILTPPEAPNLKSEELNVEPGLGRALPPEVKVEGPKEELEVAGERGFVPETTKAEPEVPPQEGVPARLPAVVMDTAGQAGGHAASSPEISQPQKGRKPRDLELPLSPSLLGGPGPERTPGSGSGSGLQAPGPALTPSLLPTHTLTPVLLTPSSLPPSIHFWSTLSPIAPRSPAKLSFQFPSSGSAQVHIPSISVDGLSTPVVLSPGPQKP
In outline: (§1)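 Beads coated with glutathione captured GST-fused human transcription factors that had been expressed in yeast, and the factors were then given DNA barcodes and pooled with a tag-only sample. The pools were incubated with 200 nmole of a random double-stranded 16-mer DNA library in Tris/NaCl/DTT/glycerol buffer for 30 min at room temperature, washed, crosslinked with 0.1% formaldehyde and proximity-ligated with BsaI/T4 ligase at 37 °C for 1 h. PCR amplification and Illumina NextSeq500 sequencing came last. Binding signal is each hexamer's read frequency for a factor divided by its frequency for the tag-only sample.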

The next assay concerns the target T2, GABPA (Homo sapiens, UniProt Q06546 1-454).
T2 sequence: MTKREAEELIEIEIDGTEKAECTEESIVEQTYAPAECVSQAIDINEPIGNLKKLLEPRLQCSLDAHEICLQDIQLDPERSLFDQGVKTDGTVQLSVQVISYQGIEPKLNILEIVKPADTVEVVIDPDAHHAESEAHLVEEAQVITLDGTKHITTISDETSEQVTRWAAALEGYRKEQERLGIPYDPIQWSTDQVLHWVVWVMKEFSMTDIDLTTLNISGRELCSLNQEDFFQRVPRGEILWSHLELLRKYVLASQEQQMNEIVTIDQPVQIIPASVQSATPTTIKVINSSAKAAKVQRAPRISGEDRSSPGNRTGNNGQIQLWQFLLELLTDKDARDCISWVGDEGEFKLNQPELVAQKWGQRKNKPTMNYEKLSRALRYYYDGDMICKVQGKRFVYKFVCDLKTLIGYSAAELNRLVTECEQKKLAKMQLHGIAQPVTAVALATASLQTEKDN
In short, it runs like this: as §1

For a further assay, the target named is T3, ERG (Homo sapiens, UniProt P11308 1-479).
T3 sequence: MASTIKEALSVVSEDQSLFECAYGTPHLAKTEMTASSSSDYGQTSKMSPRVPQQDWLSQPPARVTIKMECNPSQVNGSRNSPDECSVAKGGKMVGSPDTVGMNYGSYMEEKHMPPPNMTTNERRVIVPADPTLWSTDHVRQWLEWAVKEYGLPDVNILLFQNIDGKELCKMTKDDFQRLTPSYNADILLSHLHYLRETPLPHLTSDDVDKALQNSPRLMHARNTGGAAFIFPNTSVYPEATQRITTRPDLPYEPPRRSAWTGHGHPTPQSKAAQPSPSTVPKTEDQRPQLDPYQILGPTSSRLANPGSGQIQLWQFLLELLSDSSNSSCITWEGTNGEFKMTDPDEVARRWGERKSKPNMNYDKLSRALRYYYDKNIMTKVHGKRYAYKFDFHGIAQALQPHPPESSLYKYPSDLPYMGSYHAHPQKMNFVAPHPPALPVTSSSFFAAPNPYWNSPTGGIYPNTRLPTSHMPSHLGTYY
In outline: as §1

The next assay concerns the target ELF1 (Homo sapiens, UniProt P32519 1-619). In short, it runs like this:
as §1

Another assay concerns the target T4, EHF (Homo sapiens, UniProt Q9NZC4 1-300).
T4 sequence: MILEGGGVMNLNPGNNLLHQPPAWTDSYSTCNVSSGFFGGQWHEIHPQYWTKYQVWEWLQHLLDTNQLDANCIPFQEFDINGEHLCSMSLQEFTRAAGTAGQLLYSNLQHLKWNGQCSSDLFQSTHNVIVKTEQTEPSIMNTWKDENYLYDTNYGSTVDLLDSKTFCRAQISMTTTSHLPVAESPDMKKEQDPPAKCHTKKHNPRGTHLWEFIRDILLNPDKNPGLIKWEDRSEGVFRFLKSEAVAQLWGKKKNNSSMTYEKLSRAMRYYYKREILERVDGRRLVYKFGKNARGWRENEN
In outline: as §1

The target in another assay is T5, FEV (Homo sapiens, UniProt Q99581 1-238).
T5 sequence: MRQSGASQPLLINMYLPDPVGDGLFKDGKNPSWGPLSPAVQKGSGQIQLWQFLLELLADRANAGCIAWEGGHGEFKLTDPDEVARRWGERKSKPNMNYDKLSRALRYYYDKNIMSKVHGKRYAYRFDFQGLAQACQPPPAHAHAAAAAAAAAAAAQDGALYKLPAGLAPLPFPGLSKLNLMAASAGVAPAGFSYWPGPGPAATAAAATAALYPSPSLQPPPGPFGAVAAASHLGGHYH
In short, it runs like this:
as §1

A further assay concerns the target ETV5 (Homo sapiens, UniProt P41161 1-510). In outline:
as §1

In the next assay the target is ELF4 (Homo sapiens, UniProt Q99607 1-663). In outline: as §1
Sequence of ELF4 (Q99607 whole entry): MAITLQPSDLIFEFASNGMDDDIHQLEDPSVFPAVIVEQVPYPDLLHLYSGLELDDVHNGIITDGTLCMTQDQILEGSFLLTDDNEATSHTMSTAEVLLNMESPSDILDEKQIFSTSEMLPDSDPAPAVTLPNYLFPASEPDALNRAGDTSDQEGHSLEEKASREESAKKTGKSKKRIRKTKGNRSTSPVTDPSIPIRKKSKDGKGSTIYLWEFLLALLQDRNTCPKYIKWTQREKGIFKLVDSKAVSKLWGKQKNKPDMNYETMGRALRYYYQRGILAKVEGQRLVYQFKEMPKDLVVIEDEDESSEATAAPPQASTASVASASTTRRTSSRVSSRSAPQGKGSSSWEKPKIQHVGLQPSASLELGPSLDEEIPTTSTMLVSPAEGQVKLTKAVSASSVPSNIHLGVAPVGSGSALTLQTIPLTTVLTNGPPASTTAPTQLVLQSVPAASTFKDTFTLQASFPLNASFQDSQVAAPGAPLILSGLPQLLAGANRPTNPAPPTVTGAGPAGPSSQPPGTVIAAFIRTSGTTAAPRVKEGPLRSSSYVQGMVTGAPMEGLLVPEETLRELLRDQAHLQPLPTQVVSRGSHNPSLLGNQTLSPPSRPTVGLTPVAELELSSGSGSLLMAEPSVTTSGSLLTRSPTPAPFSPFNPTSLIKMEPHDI
In a further assay the target is T6, ELK4 (Homo sapiens, UniProt P28324-2 1-405).
T6 sequence: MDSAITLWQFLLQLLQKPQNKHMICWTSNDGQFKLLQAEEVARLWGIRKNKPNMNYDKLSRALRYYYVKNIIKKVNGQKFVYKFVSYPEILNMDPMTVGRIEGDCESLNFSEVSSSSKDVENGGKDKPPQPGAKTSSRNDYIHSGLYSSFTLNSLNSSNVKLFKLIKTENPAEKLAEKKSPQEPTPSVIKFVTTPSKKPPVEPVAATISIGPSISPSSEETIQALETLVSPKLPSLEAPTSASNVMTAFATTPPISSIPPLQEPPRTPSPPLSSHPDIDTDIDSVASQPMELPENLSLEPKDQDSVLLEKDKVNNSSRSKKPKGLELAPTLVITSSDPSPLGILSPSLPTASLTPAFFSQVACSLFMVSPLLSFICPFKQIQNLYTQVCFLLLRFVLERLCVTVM
In short, it runs like this:
as §1

The target in the next assay is T7, ETV2 (Homo sapiens, UniProt O00321 1-342).
T7 sequence: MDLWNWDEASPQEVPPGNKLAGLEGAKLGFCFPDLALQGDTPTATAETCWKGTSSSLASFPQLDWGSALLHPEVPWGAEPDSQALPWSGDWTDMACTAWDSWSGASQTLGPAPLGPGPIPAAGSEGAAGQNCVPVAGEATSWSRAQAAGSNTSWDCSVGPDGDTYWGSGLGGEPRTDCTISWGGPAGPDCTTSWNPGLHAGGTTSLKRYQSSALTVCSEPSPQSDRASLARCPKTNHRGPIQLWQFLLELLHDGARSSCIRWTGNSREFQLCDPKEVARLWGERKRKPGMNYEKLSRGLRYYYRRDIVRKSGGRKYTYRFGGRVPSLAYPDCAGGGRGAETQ
In outline:
as §1

Another assay has as its target ETV1 (Homo sapiens, UniProt P50549 1-477). In short, it runs like this: as §1
A further assay concerns the target T8, ERF (Homo sapiens, UniProt P50548 1-548).
T8 sequence: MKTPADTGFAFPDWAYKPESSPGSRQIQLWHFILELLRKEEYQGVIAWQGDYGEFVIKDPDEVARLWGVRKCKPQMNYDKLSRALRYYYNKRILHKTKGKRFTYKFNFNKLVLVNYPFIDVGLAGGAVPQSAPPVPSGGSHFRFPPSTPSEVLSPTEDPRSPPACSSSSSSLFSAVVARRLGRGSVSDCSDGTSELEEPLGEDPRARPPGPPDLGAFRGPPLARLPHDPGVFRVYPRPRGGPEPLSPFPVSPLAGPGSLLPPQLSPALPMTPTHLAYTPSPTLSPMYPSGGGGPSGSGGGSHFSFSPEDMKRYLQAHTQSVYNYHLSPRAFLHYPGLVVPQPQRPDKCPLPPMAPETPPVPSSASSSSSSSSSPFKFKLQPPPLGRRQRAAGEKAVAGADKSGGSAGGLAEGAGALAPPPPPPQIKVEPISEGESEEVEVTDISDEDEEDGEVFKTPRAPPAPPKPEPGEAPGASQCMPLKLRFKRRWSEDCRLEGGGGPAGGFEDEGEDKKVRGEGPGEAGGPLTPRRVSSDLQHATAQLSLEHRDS
In short, it runs like this:
as §1

In the next assay the target is T9, ETV3L (Homo sapiens, UniProt Q6ZN32 1-361).
T9 sequence: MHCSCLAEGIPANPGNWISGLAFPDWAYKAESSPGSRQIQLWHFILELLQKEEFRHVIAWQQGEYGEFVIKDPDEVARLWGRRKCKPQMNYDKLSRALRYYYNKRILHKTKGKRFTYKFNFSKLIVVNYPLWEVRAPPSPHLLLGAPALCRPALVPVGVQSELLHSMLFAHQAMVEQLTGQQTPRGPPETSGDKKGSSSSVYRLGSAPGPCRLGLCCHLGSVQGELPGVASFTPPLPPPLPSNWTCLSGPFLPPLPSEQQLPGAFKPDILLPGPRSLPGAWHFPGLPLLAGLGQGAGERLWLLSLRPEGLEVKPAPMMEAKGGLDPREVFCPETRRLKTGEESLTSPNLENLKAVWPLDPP
In outline:
as §1

Another assay addresses T10, ETS2 (Homo sapiens, UniProt P15036 1-469).
T10 sequence: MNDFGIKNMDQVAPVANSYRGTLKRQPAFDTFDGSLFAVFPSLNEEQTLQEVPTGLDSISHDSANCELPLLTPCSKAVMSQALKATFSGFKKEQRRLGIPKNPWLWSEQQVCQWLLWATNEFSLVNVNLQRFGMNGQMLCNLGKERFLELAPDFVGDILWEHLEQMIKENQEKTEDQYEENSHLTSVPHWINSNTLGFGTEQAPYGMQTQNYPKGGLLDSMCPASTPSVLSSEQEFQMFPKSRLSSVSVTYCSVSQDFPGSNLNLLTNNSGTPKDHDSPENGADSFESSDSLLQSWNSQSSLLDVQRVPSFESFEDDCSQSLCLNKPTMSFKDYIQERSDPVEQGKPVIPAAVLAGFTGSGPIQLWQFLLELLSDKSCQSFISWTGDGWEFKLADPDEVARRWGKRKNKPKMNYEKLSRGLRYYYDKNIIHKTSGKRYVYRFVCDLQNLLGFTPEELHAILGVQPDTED
In short, it runs like this:
as §1

The target in another assay is T11, SPDEF (Homo sapiens, UniProt O95238 1-335).
T11 sequence: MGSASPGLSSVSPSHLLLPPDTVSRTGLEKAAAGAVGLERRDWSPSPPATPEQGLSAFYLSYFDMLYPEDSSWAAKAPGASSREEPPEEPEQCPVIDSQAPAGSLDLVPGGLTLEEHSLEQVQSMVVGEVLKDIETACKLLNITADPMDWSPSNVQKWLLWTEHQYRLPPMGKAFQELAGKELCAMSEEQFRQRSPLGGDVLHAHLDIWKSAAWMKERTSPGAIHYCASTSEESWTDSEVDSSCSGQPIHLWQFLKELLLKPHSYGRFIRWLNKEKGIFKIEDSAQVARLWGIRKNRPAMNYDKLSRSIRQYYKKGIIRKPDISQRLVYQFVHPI
In outline:
as §1

The target in the next assay is T12, ETV7 (Homo sapiens, UniProt Q9Y603 1-341).
T12 sequence: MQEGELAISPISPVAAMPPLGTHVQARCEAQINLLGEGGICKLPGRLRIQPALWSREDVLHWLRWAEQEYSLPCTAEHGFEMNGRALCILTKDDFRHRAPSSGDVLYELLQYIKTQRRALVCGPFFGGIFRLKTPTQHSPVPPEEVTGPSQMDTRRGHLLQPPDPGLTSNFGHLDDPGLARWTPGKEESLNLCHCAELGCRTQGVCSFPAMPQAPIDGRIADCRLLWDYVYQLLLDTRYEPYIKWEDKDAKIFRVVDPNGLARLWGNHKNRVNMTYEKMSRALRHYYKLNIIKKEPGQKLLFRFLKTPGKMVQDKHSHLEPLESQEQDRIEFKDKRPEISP
In short, it runs like this: as §1

For a further assay, the target named is T13, ETV3 (Homo sapiens, UniProt P41162-2 1-143).
T13 sequence: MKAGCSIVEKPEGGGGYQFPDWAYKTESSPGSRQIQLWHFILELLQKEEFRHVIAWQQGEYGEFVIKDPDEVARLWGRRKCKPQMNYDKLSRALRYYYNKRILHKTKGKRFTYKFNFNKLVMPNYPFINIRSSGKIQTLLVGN
In short, it runs like this: as §1

A further assay has as its target ETV6 (Homo sapiens, UniProt P41212 1-452). In short, it runs like this:
as §1

Sequence of ETV5 (P41161 whole entry): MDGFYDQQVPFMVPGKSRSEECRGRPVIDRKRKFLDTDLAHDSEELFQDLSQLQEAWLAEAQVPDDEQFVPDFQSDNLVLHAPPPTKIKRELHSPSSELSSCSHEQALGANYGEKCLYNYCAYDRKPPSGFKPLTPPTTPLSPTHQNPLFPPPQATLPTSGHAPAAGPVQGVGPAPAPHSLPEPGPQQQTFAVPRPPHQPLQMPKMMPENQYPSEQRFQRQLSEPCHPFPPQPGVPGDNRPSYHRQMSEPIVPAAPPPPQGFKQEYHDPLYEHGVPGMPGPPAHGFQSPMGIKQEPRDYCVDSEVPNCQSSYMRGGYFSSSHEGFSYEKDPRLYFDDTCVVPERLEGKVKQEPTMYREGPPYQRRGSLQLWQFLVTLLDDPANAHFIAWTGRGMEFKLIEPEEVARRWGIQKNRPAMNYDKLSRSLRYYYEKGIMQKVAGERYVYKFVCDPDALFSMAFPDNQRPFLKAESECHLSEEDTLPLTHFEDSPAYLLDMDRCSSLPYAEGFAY
Sequence of ELF1 (P32519 whole entry): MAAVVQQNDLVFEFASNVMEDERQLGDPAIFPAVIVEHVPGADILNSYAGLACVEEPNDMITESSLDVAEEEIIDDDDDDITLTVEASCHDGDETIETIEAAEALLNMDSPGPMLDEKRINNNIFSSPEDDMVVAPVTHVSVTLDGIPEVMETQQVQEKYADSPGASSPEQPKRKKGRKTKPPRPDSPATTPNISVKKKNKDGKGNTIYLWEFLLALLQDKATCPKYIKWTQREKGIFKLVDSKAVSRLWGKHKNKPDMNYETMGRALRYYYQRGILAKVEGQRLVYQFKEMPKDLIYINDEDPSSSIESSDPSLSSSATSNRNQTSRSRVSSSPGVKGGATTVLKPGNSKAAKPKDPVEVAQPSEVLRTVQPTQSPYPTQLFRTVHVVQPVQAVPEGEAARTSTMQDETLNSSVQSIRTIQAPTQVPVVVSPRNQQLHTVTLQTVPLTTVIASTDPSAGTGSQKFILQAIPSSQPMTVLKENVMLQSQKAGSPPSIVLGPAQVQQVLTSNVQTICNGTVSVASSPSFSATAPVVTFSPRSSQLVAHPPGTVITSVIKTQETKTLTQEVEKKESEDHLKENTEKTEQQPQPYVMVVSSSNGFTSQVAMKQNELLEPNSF
Sequence of ETV6 (P41212 whole entry): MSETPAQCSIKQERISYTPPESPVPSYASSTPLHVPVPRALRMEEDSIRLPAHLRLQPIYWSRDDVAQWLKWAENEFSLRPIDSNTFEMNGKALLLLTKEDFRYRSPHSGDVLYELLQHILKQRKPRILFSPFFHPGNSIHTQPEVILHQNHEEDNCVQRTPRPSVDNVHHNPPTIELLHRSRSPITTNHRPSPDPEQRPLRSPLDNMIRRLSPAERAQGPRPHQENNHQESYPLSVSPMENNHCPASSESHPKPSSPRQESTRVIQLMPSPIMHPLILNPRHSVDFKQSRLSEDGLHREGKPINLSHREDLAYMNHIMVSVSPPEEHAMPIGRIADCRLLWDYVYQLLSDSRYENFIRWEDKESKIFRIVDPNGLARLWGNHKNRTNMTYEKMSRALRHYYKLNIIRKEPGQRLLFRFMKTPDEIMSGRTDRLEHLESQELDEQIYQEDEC
Sequence of ETV1 (P50549 whole entry): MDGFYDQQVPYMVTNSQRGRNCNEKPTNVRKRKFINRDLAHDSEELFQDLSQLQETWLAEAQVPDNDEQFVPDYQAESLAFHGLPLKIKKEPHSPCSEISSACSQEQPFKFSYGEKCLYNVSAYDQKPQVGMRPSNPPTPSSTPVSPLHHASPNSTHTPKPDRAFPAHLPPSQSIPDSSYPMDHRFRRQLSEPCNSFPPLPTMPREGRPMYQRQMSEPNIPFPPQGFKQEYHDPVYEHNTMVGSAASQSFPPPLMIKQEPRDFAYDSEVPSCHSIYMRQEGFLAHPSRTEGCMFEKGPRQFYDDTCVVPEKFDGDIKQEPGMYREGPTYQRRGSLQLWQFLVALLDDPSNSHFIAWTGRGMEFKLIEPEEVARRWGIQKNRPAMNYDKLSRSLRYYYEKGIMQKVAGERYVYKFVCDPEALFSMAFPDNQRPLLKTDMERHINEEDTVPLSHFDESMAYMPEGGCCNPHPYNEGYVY

AAGGGC: the binding signal is 1.02 fold enrichment (6-mer frequency, TF over GST control) with ELK1; 1.1 fold enrichment (6-mer frequency, TF over GST control) with GABPA; 1.06 fold enrichment (6-mer frequency, TF over GST control) in the assay with ERG; 1.06 fold enrichment (6-mer frequency, TF over GST control) with ELF1; 1.01 fold enrichment (6-mer frequency, TF over GST control) with EHF; 1.02 fold enrichment (6-mer frequency, TF over GST control) with FEV. For the same sequence, the binding signal with ETV5 was 1.06 fold enrichment (6-mer frequency, TF over GST control); with ELF4 it was 1.01 fold enrichment (6-mer frequency, TF over GST control); in the assay with ELK4, 1.13 fold enrichment (6-mer frequency, TF over GST control); with ETV2, 1.06 fold enrichment (6-mer frequency, TF over GST control); with ETV1 it was 1.05 fold enrichment (6-mer frequency, TF over GST control); in the assay with ERF it was 1.06 fold enrichment (6-mer frequency, TF over GST control). The binding signal with ETV3L was 1.05 fold enrichment (6-mer frequency, TF over GST control); with ETS2, 1.1 fold enrichment (6-mer frequency, TF over GST control); in the assay with SPDEF, 1.07 fold enrichment (6-mer frequency, TF over GST control); with ETV7 it was 1.05 fold enrichment (6-mer frequency, TF over GST control); with ETV3 it was 1.07 fold enrichment (6-mer frequency, TF over GST control); with ETV6 it was 1.04 fold enrichment (6-mer frequency, TF over GST control).
